This is an account of results in ChEMBL document CHEMBL3988442, “University of Dundee, Small-Polar-MMV Screening Library” (2021).

The structures appear in SMILES notation.

The first assay deals with Trypanosoma cruzi. The assay is described as follows: Trypanosoma cruzi phosphomannomutase and mannose-1-phosphate guanylyltransferase assay. It is filed as functional. Set-up: scale not given: direction of the effect not stated beside the values. The note with it: 10 µM.
Take `CN(CCO)Cc1nnc(C2CCN(C(=O)c3cccnc3)CC2)n1C`: the Percent Effect was determined as 5.75%.

With `CN(C)C(=O)NC1COC2(CCN(C(=O)Nc3ccccc3)CC2)C1` (stereo not drawn), the Percent Effect was -3.54%.

Consider `Cc1cc(C)c(CNC(=O)NCC(O)COc2ccccc2)c(=O)[nH]1` (stereo not drawn), for which the Percent Effect is -0.84%.

For `CCc1cnc2c(c1NCc1ccncc1)c(=O)n(C)c(=O)n2C`, the Percent Effect was -4.5%.

Take `c1cc(C2CCCN2Cc2nnnn2C2CC2)cs1` (stereo not drawn): the Percent Effect is -4.18%.

As to `O=C(CC1CC1)N1CCn2cc(Cn3cncn3)nc2C1`, the Percent Effect is -4.04%.

For the molecule `CN1CCN(Cc2cn3c(n2)CN(C(=O)N2CCOCC2)CC3)CC1`, the Percent Effect was 3.25%.

Regarding `CC(C)c1nc(C(=O)N2CCCC(n3cncn3)C2)c[nH]1` (stereo not drawn), the Percent Effect was -0.308%.

In the case of `CC(C)Cc1cc(C(=O)NCc2nnc[nH]2)[nH]n1`, the Percent Effect is -3.02%.

Regarding `Cn1c(C(F)(F)F)nn(CCNC(=O)CSCc2ccccc2)c1=O`, the Percent Effect amounted to 4.7%.

Regarding `O=C(NCCn1ccc(-c2ccncc2)n1)c1ccncc1`, the Percent Effect was 1.57%.

On to `CCn1cc(N)c(C(=O)NCc2cnn(C)c2)n1`, for which the Percent Effect was -1.48%.

As to `COc1c(CNCc2ccnc(N3CCCC3)c2)c(C)nn1C`, the Percent Effect was found to be 0.103%.

Take `COCCn1cc(C(=O)N2CCCC2c2cc(C)no2)ccc1=O` (stereo not drawn): the Percent Effect was -0.965%.

Turning to `CC(C)C(=O)NCCCn1ncc2c(Cl)cccc21`, the Percent Effect was found to be 5.61%.

Consider `Cc1c[nH]c(CN(C)C(=O)c2cccc(CCC(C)(C)O)c2)n1`, for which the Percent Effect is 5.16%.

In the case of `CC(O)CC(C)(C)CNC(=O)NCc1cccc(-n2ccnc2)c1` (stereo not drawn), the Percent Effect is -2.83%.

Turning to `CN(C)C(C)(C)CNC(=O)C(C)(C)c1ccccc1F`, the Percent Effect was -4.18%.

Take `Cc1cnn(CC2CCCN2C(=O)c2cc3ccccc3[nH]2)c1` (stereo not drawn): the Percent Effect was 7.74%.

As to `Cc1ccc(C(=O)N2CCN(S(C)(=O)=O)CC2)cc1N1CCNC1=O`, the Percent Effect was determined as 2.24%.

For `CC(=O)c1ccccc1C(=O)NCC1(CO)CC1`, the Percent Effect was 1.16%.

For `Cn1nc(CNC(=O)C2COc3ccccc3O2)cc1C1CC1` (stereo not drawn), the Percent Effect is -3.85%.

`CN(CCCc1cnn(C)c1)C(=O)C1CCOC1` (stereo not drawn): the Percent Effect is -6.46%.

For the molecule `CC(NC(=O)NCC1(c2ccccc2)CCC1)c1nncn1C` (stereo not drawn), the Percent Effect was -5.7%.

Consider `CN(C)Cc1cc(=O)n2c(n1)CN(C(=O)Cc1ccsc1)CCC2`, for which the Percent Effect came to 0.492%.

Take `COCCCNC(=O)CN(C)C(=O)c1cc(C)sc1C`: the Percent Effect is -4.55%.

In the case of `Cn1c(CN2CCCC2)nnc1C1CCCN(C(=O)C2CCOCC2)C1` (stereo not drawn), the Percent Effect stood at 5.99%.

`COc1ccc(NC(C)=O)c(N2CCN(C(C)=O)CC2)n1`: the Percent Effect was -3.32%.

As to `CC(=O)NCCc1cc(N2CCN(C(C)=O)CC2)nc(C2CC2)n1`, the Percent Effect was -3.75%.

Consider `NC(=O)CC1CCN(C(=O)CCOc2ccc(Cl)cc2)CC1`, for which the Percent Effect stood at 0.752%.

Turning to `CCn1ccnc1CN1CCCC(CO)(Cc2cccc(Cl)c2)C1` (stereo not drawn), the Percent Effect was 3.23%.

`COc1cccc(C(=O)NS(=O)(=O)c2cccc(C#N)c2)c1OC`: the Percent Effect worked out at 1.58%.

For `Cc1csc(N2CCN(CCc3ccccn3)CC2C)n1` (stereo not drawn), the Percent Effect came out at 6.07%.

On to `Cn1nnc2c1CCN(Cc1ccccc1)C2COCC1CC1` (stereo not drawn), for which the Percent Effect was found to be 3.15%.

Consider `c1ccc(-c2noc3c2CN(CC2CC2)CC3)cc1`, for which the Percent Effect was -0.979%.

For the molecule `CC(C)(C)c1n[nH]c(C2CN(C(=O)c3csnn3)CCO2)n1` (stereo not drawn), the Percent Effect turned out to be 7.5%.

For the molecule `O=C(NC[C@H]1OC[C@@H]2CCN(Cc3ccco3)C[C@@H]21)c1ccsc1`, the Percent Effect is 4.17%.

Consider `CS(=O)(=O)NC[C@]12COC[C@H]1CN(C(=O)c1ccoc1)C2`, for which the Percent Effect was -1.87%.

Consider `Cc1nn(C)c(N(C)C)c1CNCc1ccccc1CN(C)C`, for which the Percent Effect is -1.54%.

Another assay deals with T1, Arginase-2, mitochondrial (Homo sapiens) (UniProt P78540).
T1 sequence (whole entry): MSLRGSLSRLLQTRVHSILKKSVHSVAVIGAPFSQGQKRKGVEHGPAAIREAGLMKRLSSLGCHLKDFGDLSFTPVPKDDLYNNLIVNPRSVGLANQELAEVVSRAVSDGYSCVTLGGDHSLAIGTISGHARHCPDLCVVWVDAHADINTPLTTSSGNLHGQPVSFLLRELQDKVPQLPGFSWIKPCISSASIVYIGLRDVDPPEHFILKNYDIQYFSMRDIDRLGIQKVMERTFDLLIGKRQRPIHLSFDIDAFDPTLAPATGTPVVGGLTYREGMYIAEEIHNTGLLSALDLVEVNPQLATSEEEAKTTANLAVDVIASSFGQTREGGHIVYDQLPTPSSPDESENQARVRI
The assay is described as follows: in vitro enzyme assay to detect the production of urea directly proportional to the activity of Arginase II. It is filed as functional. Also noted: scale not given: in the data most compounds retested in dose-response had high values. The following applies: 33.3 µM.
Turning to `CN(CCO)Cc1nnc(C2CCN(C(=O)c3cccnc3)CC2)n1C`, the Percent Effect was 4.69%.

With `CN(C)C(=O)NC1COC2(CCN(C(=O)Nc3ccccc3)CC2)C1` (stereo not drawn), the Percent Effect stood at 0.699%.

As for `Cc1cc(C)c(CNC(=O)NCC(O)COc2ccccc2)c(=O)[nH]1` (stereo not drawn), the Percent Effect is -0.719%.

`CCc1cnc2c(c1NCc1ccncc1)c(=O)n(C)c(=O)n2C`: the Percent Effect stood at 5%.

Regarding `c1cc(C2CCCN2Cc2nnnn2C2CC2)cs1` (stereo not drawn), the Percent Effect came to 0%.

Take `O=C(CC1CC1)N1CCn2cc(Cn3cncn3)nc2C1`: the Percent Effect was -13.6%.

With `CN1CCN(Cc2cn3c(n2)CN(C(=O)N2CCOCC2)CC3)CC1`, the Percent Effect is -5.52%.

As for `CC(C)c1nc(C(=O)N2CCCC(n3cncn3)C2)c[nH]1` (stereo not drawn), the Percent Effect is 0.215%.

For the molecule `CC(C)Cc1cc(C(=O)NCc2nnc[nH]2)[nH]n1`, the Percent Effect was -4.73%.

`Cn1c(C(F)(F)F)nn(CCNC(=O)CSCc2ccccc2)c1=O`: the Percent Effect is 5%.

On to `O=C(NCCn1ccc(-c2ccncc2)n1)c1ccncc1`, for which the Percent Effect was -0.455%.

`CCn1cc(N)c(C(=O)NCc2cnn(C)c2)n1`: the Percent Effect is -8.28%.

On to `COc1c(CNCc2ccnc(N3CCCC3)c2)c(C)nn1C`, for which the Percent Effect is -0.215%.

For the molecule `COCCn1cc(C(=O)N2CCCC2c2cc(C)no2)ccc1=O` (stereo not drawn), the Percent Effect is 2.38%.

With `CC(C)C(=O)NCCCn1ncc2c(Cl)cccc21`, the Percent Effect is -8.28%.

Regarding `Cc1c[nH]c(CN(C)C(=O)c2cccc(CCC(C)(C)O)c2)n1`, the Percent Effect was found to be 20.3%.

Turning to `CC(O)CC(C)(C)CNC(=O)NCc1cccc(-n2ccnc2)c1` (stereo not drawn), the Percent Effect was -2.23%.

Turning to `CN(C)C(C)(C)CNC(=O)C(C)(C)c1ccccc1F`, the Percent Effect is -0.442%.

Turning to `Cc1cnn(CC2CCCN2C(=O)c2cc3ccccc3[nH]2)c1` (stereo not drawn), the Percent Effect was -1.05%.

With `Cc1ccc(C(=O)N2CCN(S(C)(=O)=O)CC2)cc1N1CCNC1=O`, the Percent Effect stood at 5.73%.

Consider `CC(=O)c1ccccc1C(=O)NCC1(CO)CC1`, for which the Percent Effect was -4.29%.

`Cn1nc(CNC(=O)C2COc3ccccc3O2)cc1C1CC1` (stereo not drawn): the Percent Effect is -3.23%.

On to `CN(CCCc1cnn(C)c1)C(=O)C1CCOC1` (stereo not drawn), for which the Percent Effect is -1.36%.

Turning to `CC(NC(=O)NCC1(c2ccccc2)CCC1)c1nncn1C` (stereo not drawn), the Percent Effect stood at 8.63%.

Regarding `CN(C)Cc1cc(=O)n2c(n1)CN(C(=O)Cc1ccsc1)CCC2`, the Percent Effect worked out at 1.38%.

As for `COCCCNC(=O)CN(C)C(=O)c1cc(C)sc1C`, the Percent Effect is -1.66%.

`Cn1c(CN2CCCC2)nnc1C1CCCN(C(=O)C2CCOCC2)C1` (stereo not drawn): the Percent Effect was 22.9%.

Regarding `COc1ccc(NC(C)=O)c(N2CCN(C(C)=O)CC2)n1`, the Percent Effect amounted to 0%.

Consider `CC(=O)NCCc1cc(N2CCN(C(C)=O)CC2)nc(C2CC2)n1`, for which the Percent Effect was 1.16%.

As to `NC(=O)CC1CCN(C(=O)CCOc2ccc(Cl)cc2)CC1`, the Percent Effect is -4.6%.

With `CCn1ccnc1CN1CCCC(CO)(Cc2cccc(Cl)c2)C1` (stereo not drawn), the Percent Effect was -1.24%.

Consider `COc1cccc(C(=O)NS(=O)(=O)c2cccc(C#N)c2)c1OC`, for which the Percent Effect amounted to 2.4%.

As for `Cc1csc(N2CCN(CCc3ccccn3)CC2C)n1` (stereo not drawn), the Percent Effect is -3.64%.

On to `Cn1nnc2c1CCN(Cc1ccccc1)C2COCC1CC1` (stereo not drawn), for which the Percent Effect is 2.1%.

With `c1ccc(-c2noc3c2CN(CC2CC2)CC3)cc1`, the Percent Effect was -0.455%.

On to `CC(C)(C)c1n[nH]c(C2CN(C(=O)c3csnn3)CCO2)n1` (stereo not drawn), for which the Percent Effect came to 1.18%.

For `O=C(NC[C@H]1OC[C@@H]2CCN(Cc3ccco3)C[C@@H]21)c1ccsc1`, the Percent Effect was -9.58%.

Consider `CS(=O)(=O)NC[C@]12COC[C@H]1CN(C(=O)c1ccoc1)C2`, for which the Percent Effect came out at 4.52%.

`Cc1nn(C)c(N(C)C)c1CNCc1ccccc1CN(C)C`: the Percent Effect is -6.24%.
